Source: PubChem
In the library only some 2.4% were active in any assay of this set; here they are far more common.
D2 antag: D2 dopamine receptor (human) antagonism. P14416. HEK293 TREx D2 cells, calcium flux, dopamine EC80. inhibition, % at 10 µM. 340,000 compounds, 2% hits. AID 485344; in the data active = inhibition above about 30%; inactive = below that, where a call was filed; also: 0% is about no effect
Target sequence (P14416 whole entry, looked up): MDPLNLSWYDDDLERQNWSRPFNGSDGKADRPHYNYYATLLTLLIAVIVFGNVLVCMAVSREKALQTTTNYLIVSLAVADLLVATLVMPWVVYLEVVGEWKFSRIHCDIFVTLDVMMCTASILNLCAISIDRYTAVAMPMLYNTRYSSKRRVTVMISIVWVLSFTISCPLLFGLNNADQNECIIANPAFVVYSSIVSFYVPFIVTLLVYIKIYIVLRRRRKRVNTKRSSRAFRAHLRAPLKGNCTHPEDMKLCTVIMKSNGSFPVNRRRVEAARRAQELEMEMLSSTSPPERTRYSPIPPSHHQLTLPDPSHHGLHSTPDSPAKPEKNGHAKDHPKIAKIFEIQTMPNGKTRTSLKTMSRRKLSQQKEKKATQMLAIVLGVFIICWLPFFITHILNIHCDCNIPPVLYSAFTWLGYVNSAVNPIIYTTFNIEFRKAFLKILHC
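HEK293 T-REx D2 cells, tet-induced, calcium dye no-wash. Cpd pintool add, 180 s kinetic, then EC80 DA, 180 s kinetic. Ca flux read.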
D2 PAM-1: human D2 receptor positive allosteric modulation | P14416 | DiscoveRx D2 beta-arrestin cells, luminescence, 90 min; 100% = 57 uM dopamine signal | potentiation, % (no concentration beside the values) | 360,000 compounds, 0.23% hits; in the data active = potentiation above about 50%
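PathHunter D2 cells, attached overnight at 37 deg C, received compound in DMSO plus dopamine at EC20 (50 nM final) for 90 min at 37 deg C. Beta-arrestin recruitment was read as luminescence after 1 h with detection reagent at ambient temperature.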
D2 PAM-2: positive allosteric modulators of human D2 dopamine receptor; AID 485347; potentiation, % at 10 µM; HEK293 T-REx D2, calcium flux, EC20 dopamine potentiation; 340,000 compounds, 0.34% hits;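 active = potentiation over 3 SD above the plate norm, cut at about 30% in these data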; also: 0% is about no effect
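Calcium flux readout, no-wash dye, 1 read/s. Inducible HEK293 Trex D2 line, overnight 30 C. Compound alone 180 s (agonist flags), then EC20 dopamine, another 180 s to score potentiation.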
D2 ag-1: agonists of human D2 dopamine receptor (beta-arrestin). DiscoveRx PathHunter D2 beta-arrestin, luminescence, 90 min; 100% = 57 uM dopamine signal. AID 624465. P14416. activation, % (no concentration beside the values). 360,000 compounds, 0.084% hits; in the data active = activation above about 40%
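Agonist mode: compounds alone added to overnight-plated D2 PathHunter cells for 90 min at 37 C, with 57 uM final dopamine (EC100) defining full response. Beta-arrestin recruitment detected by chemiluminescent reagent, read after 1 h at ambient temperature.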
D2 ag-2: D2 dopamine receptor (human) agonism. P14416. HEK293 T-REx D2 cells, calcium flux agonist mode. activation, % at 2 µM. 340,000 compounds, 0.53% hits. AID 485358;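 active = activation over 3 SD above normal in the single-dose calcium agonist read, cut at about 30% in these data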; also: 0% is about no effect
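Calcium-flux readout, 1 cycle/sec over 180 s following compound pin transfer, in inducible HEK293 Trex D2 cells (force-coupled); dopamine controls included. Positive calcium responses during this window marked compounds as potential agonists.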
* = called active by the depositor; ? = inconclusive; . = not tested or not shown.

SMILES | D2 antag | D2 PAM-1 | D2 PAM-2 | D2 ag-1 | D2 ag-2
COc1ccccc1C(=O)Nc1ccc(C(=O)OCc2cc(=O)n3nc(C)sc3n2)cc1 | . | . | -0.2 | . | .
COc1ccc(C)cc1NS(=O)(=O)c1ccc2c(c1)CCCN2C(C)=O | . | . | -0.3 | . | 1.4
COCCNC(=O)c1ccccc1NC(=O)c1nsc2ccccc12 | . | . | 15.0 | . | -0.4
CCc1ccc(OCc2cc(=O)n3cc(C)sc3n2)cc1 | . | . | -12.2 | . | -1.0
Cc1ccc(CCN=c2c([N+](=O)[O-])nn(-c3ccccc3)n2O)cc1 | 5.9 | 67.3* | -4.4 | ? | 0.6
CC(C)c1cccc(C(C)C)c1NS(=O)(=O)c1cccs1 | . | . | 7.8 | . | -1.1
CCCOc1ccc(N2C(=O)CC(NNC(=O)c3ccc(COc4ccccc4)o3)C2=O)cc1 (stereo unspecified) | -0.9 | -12.5 | 3.1 | 6.2 | -1.0
Cc1ccc(C2C(C(=O)c3cccs3)=C(O)C(=O)N2CCN2CCOCC2)o1 (stereo unspecified) | 11.3 | -10.4 | 37.8* | -4.5 | -2.2
NC(=O)CC(NC(=O)c1cccc(Br)c1)c1ccc(NCC2CC2)c([N+](=O)[O-])c1 (stereo unspecified) | 37.7* | -10.8 | -8.9 | -3.1 | 0.2
Cc1oc2c(C)c(O)ccc2c(=O)c1-c1ccc2ccccc2n1 | 43.9* | -14.8 | -4.3 | -2.7 | -0.3
Cc1cc(NC(=O)CN2C(=O)CSc3ccc(S(=O)(=O)N(C)C)cc32)ccc1Br | . | . | -1.8 | . | 0.5
O=C(c1nc2ccccn2c1CNCCCn1ncc2ccccc21)N1CCOCC1 | -5.8 | -6.8 | -8.4 | -2.2 | -0.1
Cc1ccc(-n2ccn(CC(=O)c3ccc(F)cc3)c(=O)c2=O)cc1C | . | . | . | . | -0.5
Cc1ccccc1CNC(=O)c1nn(-c2ccccc2F)nc1CO | . | . | 12.1 | . | 5.6
O=C1c2cccc3c(N4CCCCC4)ccc(c23)C(=O)N1c1ccc(O)cc1 | 29.4 | -6.2 | -3.6 | 1.3 | 66.1*
CN(CC(=O)Nc1cc(S(=O)(=O)N2CCCC2)ccc1Cl)Cc1ccc2c(c1)OCO2 | 31.7* | -7.5 | -16.3 | -2.1 | -0.6
CCN(CC)CC(C)CNC(=O)c1cc(-c2ccc(Br)s2)nc2ccccc12 (stereo unspecified) | . | . | -9.0 | . | 1.0
CCC1=C(c2ccc(C)cc2)S(=O)(=O)N=C1N1CCC(C(=O)NCCc2cccc(OC)c2)CC1 | . | . | 1.8 | . | -0.3
COc1ccc(CNC(=O)CCCn2c(=O)c3cccn3c3ccc(F)cc32)cc1OC | . | . | 5.3 | . | -0.2
Cc1cccc(C(=O)NCCC(=O)N2CCc3ccccc3C2)c1 | 32.1* | -4.9 | -10.6 | -1.8 | 0.0
CC(C)C(C(=O)Nc1ccc2c(c1)OCCO2)N1C(=O)c2ccccc2C1=O (stereo unspecified) | -5.1 | -7.7 | -6.3 | -4.2 | 0.6
CCN(CC)CCNC(=O)c1ccc(N2CCCCC2)c(NS(=O)(=O)c2ccc(C)cc2)c1 | 56.2* | -25.7 | -17.5 | -4.8 | 0.9
O=C(c1ccccc1)N(Cc1ccco1)C1CCS(=O)(=O)C1 (stereo unspecified) | 37.4* | -9.0 | 2.1 | -2.5 | 4.1
Oc1c(C(c2ccccc2Cl)N2CCN(Cc3ccccc3)CC2)sc2nc(-c3ccco3)nn12 (stereo unspecified) | . | . | 9.6 | . | -0.8
COc1ccc(CN2CCN(Cc3ccco3)CC2)cc1 | . | -9.7 | . | 0.1 | .
SMILES | D2 antag | D2 PAM-1 | D2 PAM-2 | D2 ag-1 | D2 ag-2
CNS(=O)(=O)c1ccc(C(C)(C)C)cc1 | 64.7* | -2.3 | -23.8 | -2.3 | 1.1
Cc1cc2c(cc1S(=O)(=O)CCC(=O)N1CCCCC1C)OCC(=O)N2 (stereo unspecified) | . | . | 1.2 | . | 1.9
O=C(Nc1ccc(Cl)cc1)c1cnn2c1NC(c1ccccc1)=CC2c1ccccc1 (stereo unspecified) | . | . | 3.3 | . | -0.4
CSc1ccc(C(=S)N2CCN(CCO)CC2)cc1 | -21.4 | -11.6 | 9.5 | -3.5 | -1.2
Cc1cc(C)cc(C(=O)N2CC(=O)Nc3ccccc32)c1 | -14.6 | -10.2 | 11.2 | 0.3 | -1.0
O=C(c1cc2nc(-c3cccs3)cc(C(F)(F)F)n2n1)N1CCCc2ccccc21 | 31.2* | -18.3 | -3.0 | -2.1 | 0.1
CC(C)CN=C(NS(=O)(=O)c1ccccc1)C(Cl)(Cl)Cl | -5.8 | 77.3* | 0.9 | 10.4 | -0.2
O=C1c2cccc(Cl)c2C(=O)N1c1ccccn1 | . | -2.3 | . | -3.3 | .
CC(O)CNCCOc1ccccc1OCc1ccccc1 (stereo unspecified) | 45.4* | -9.1 | -33.9 | -8.8 | -2.7
Cc1ccc(NC(=S)Nc2ccc3[nH]c(=O)[nH]c3c2)cc1 | -3.8 | -2.6 | -0.2 | -2.7 | 0.8
O=S(=O)(Nc1ccc(-c2ccc(N3CCCCCC3)nn2)cc1)c1ccc(C(F)(F)F)cc1 | . | . | 4.4 | . | 0.5
COc1ccc(Cc2nnc(SCC(=O)N(C)c3ccccc3)o2)cc1 | 66.0* | -3.0 | 1.6 | 4.1 | -0.8
CCOC(=O)c1c(SCC(=O)Nc2nc3ccccc3s2)nc(=O)[nH]c1C | . | . | -0.4 | . | 1.4
CCOC(=O)C(C)(C)Sc1nc2c(cnn2-c2ccc(C)cc2)c(=O)[nH]1 | 47.8* | 1.4 | -11.3 | -0.6 | -1.4
CC(=O)Nc1ccc(Sc2ncccc2C(=O)Nc2ccc(F)cc2)cn1 | 2.0 | -4.0 | 5.9 | 0.0 | 32.6*
CCc1ccc(C(=O)c2cn(Cc3ccc(F)cc3)c3cc(OC)c(OC)cc3c2=O)cc1 | . | . | -0.9 | . | -0.3
Cc1ccc[n+](C(C)C(=O)Nc2ccc([N+](=O)[O-])cc2C)c1 (stereo unspecified) | 20.6 | -9.5 | -2.3 | -3.1 | -2.5
CC(=O)N1c2ccccc2C(=O)C1N1CCN(c2ccccc2F)CC1 (stereo unspecified) | . | . | 3.0 | . | .
NC1=NC[C@H](Cc2ccc(O)cc2)N1CCc1cccc(F)c1 | 38.9* | -7.8 | 4.3 | -2.4 | 0.1
CCC(COC)Oc1cc(NCc2ccccc2)c2ncn(C(C)C)c2c1 (stereo unspecified) | -4.6 | 2.0 | 15.1 | 64.8* | -0.3
CCn1c(=O)c(CCC(=O)NCCN2CCOCC2)c(C)c2c(C)nn(-c3ccccc3)c21 | 0.9 | -10.1 | 14.8 | 0.0 | -0.7
COc1ccc(N(CC(=O)Nc2cccnc2)S(=O)(=O)c2ccccc2)cc1Cl | 31.1* | -7.6 | -21.2 | -0.7 | 0.3
Cc1c(N2C(=O)c3ccc4c5c(ccc(c35)C2=O)CC4)c(=O)n(-c2ccccc2)n1C | -5.9 | 60.6* | 4.4 | 6.3 | -0.2
Oc1ccc(C(=S)N2CCN(Cc3ccccc3)CC2)cc1 | -13.3 | -17.9 | -10.0 | -2.3 | -0.1
Brc1ccccc1-c1nnc(COc2cccc3cccnc23)o1 | 38.3* | 19.7 | 0.2 | 7.5 | 0.6
CCC1CCCCN1CC(=O)c1c(C)[nH]c2cc(C)ccc12 (stereo unspecified) | 32.9* | -2.1 | -4.5 | 2.8 | 0.6
